Test results published in the supplement of paper PMC7366291.
Structures can show the parent of a compound that is named as a salt. ± gives the standard deviation or the standard deviation of the averaged measurements.

Key:
Conditions in all cases: 25 µM; exposure: 24-48 hpf
[1] = system: Danio rerio Tg(wt1b:EGFP) embryo, pronephros; assay: glomerular separation, fold change vs DMSO control; higher = glomeruli further apart (abnormal)
Method in brief: (§1)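 Dechorionated Tg(wt1b:EGFP) zebrafish embryos were treated with 25 μM compound in 0.5% DMSO, in HEPES-buffered E3 with 0.003% PTU, from 24 to 48 hpf at 28.5°C. On maximum projections of dorsal pronephros images, 16 hand-placed reference points in Fiji gave distances and angles, and values more than 2 SD from the feature mean were left out. Results are fold changes over the mean of same-day DMSO-treated embryos.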

[2] = system: Danio rerio Tg(wt1b:EGFP) embryo, pronephros; assay: glomerular width (mean of left and right), fold change vs DMSO control; higher = wider glomerulus
Method in brief: as §1

[3] = system: Danio rerio Tg(wt1b:EGFP) embryo, pronephros; assay: fraction of imaged embryos annotated as normal kidney; higher = less nephrotoxic; extreme values may be limits of the assay
Method in brief: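 Tricaine-anaesthetised Tg(wt1b:EGFP) zebrafish larvae were oriented dorsally in agarose-filled 96-well plates, and their pronephroi were recorded by widefield fluorescence at 470 nm in 10 z-slices. Before this, the dechorionated embryos had been exposed in 12-well plates to 25 μM compound in 0.5% DMSO and 5 mM HEPES-buffered E3 with 0.003% PTU, from 24 to 48 hpf at 28.5°C. Maximum projections were annotated manually for each embryo, and the read-out is the fraction per treatment classed as normal kidney.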

[4] = system: Danio rerio Tg(wt1b:EGFP) embryo, pronephros; assay: pronephric angle neck segment to proximal convoluted tubule (mean of left and right), fold change vs DMSO control; higher = larger pronephric angle
Method in brief: as §1

SMILES	glomerular separation [1]	glomerular width [2]	fraction of imaged embryos annotated as normal kidney [3]	pronephric angle neck segment [4]
c1cnc(N2CCN(Cc3ccc4c(c3)OCO4)CC2)nc1 [Piribedil hydrochloride]	1.01 ± 0.4	0.962 ± 0.028	0.833	1.01 ± 0.055
CCCCOC(=O)c1ccc(N)cc1 [Butamben]	1.07 ± 0.41	1.04 ± 0.12	0.917	0.9834 ± 0.0087
CCOc1cc(CC(=O)N[C@@H](CC(C)C)c2ccccc2N2CCCCC2)ccc1C(=O)O [Repaglinide]	1.44 ± 0.91	0.943 ± 0.028	0.75	1.06 ± 0.036
Cn1c(=O)c2nc[nH]c2n(C)c1=O [Theophylline monohydrate]	0.92 ± 0.21	0.999 ± 0.047	1	1 ± 0.011
CCN(CC)CC#CCOC(=O)C(O)(c1ccccc1)C1CCCCC1 (configuration not stated) [Oxybutynin chloride]	1.32 ± 0.54	1.04 ± 0.022	1	0.985 ± 0.028
C[C@H](CCC(=O)O)[C@H]1CC[C@H]2[C@@H]3CC[C@@H]4C[C@H](O)CC[C@]4(C)[C@H]3CC[C@]12C [Lithocholic acid]	1.26 ± 0.64	0.839 ± 0.085	0.364	0.929 ± 0.046
N=C(N=C(N)N)N1CCOCC1 [Moroxidine hydrochloride]	1.26 ± 0.44	1.07 ± 0.049	0.75	0.903 ± 0.039
C[C@]12CC[C@@H]3c4ccc(O)cc4C[C@@H](CCCCCCCCC[S+]([O-])CCCC(F)(F)C(F)(F)F)[C@H]3[C@@H]1CC[C@@H]2O (some centres not stated) [Fulvestrant]	1.22 ± 0.45	0.963 ± 0.037	0.833	0.874 ± 0.065
Cc1cc2c(s1)Nc1ccccc1N=C2N1CCN(C)CC1 [Olanzapine]	0.786 ± 0.41	0.925 ± 0.034	0.917	1.01 ± 0.041
Cc1ccsc1/C=C/C1=NCCCN1C [Morantel tartrate]	0.982 ± 0.26	1.132 ± 0.011	0.5	1.01 ± 0.019
C#CCN(C)CCCOc1ccc(Cl)cc1Cl [Clorgyline hydrochloride]	0.959 ± 0.32	1.05 ± 0.029	1	0.984 ± 0.047
NC[C@H]1O[C@H](O[C@H]2[C@H](O[C@@H]3O[C@H](CO)[C@@H](O)[C@H]3O)[C@@H](O)[C@H](N)C[C@@H]2N)[C@H](N)[C@@H](O)[C@@H]1O [Ribostamycin sulfate salt]	0.722 ± 0.22	1.08 ± 0.019	0.833	1.06 ± 0.061
CN1CCCCC1CCN1c2ccccc2Sc2ccc([S+](C)[O-])cc21 (configuration not stated) [Mesoridazine besylate]	1.4 ± 1	0.916 ± 0.033	0.833	1.02 ± 0.033
Cc1cnc(NC(=O)C2=C(O)c3ccccc3S(=O)(=O)N2C)s1 [Meloxicam]	6.33 ± 2.2	0.678 ± 0.021	0	1.76 ± 0.0091
CN[C@H]1CC[C@@H](c2ccc(Cl)c(Cl)c2)c2ccccc21 [Sertraline]	0.914 ± 0.35	0.973 ± 0.035	0.917	0.969 ± 0.045
CC(C)(C)NC(=O)[C@H]1CC[C@H]2[C@@H]3CC[C@H]4NC(=O)C=C[C@]4(C)[C@H]3CC[C@]12C [Finasteride]	0.797 ± 0.34	0.937 ± 0.018	0.917	1.04 ± 0.023
CCOC(=O)n1ccn(C)c1=S [Carbimazole]	1.35 ± 0.58	0.997 ± 0.029	0.667	1.052 ± 0.0026
CC(C)(C)NCC(O)COc1cccc2c1CC(O)C(O)C2 (configuration not stated) [Nadolol]	0.664 ± 0.2	1.03 ± 0.12	0.833	0.908 ± 0.02
CN[C@@H]1[C@H](O[C@H]2[C@H](O[C@H]3[C@H](O)[C@@H](O)[C@H](NC(=N)N)[C@@H](O)[C@@H]3NC(=N)N)O[C@@H](C)[C@]2(O)CO)O[C@@H](CO)[C@H](O)[C@H]1O [Dihydrostreptomycin sulfate]	0.844 ± 0.18	1.0469 ± 0.00096	0.667	0.975 ± 0.048
Cc1nc2ccccn2c(=O)c1CCN1CCC(C(=O)c2ccc(F)cc2)CC1 [Pirenperone]	0.831 ± 0.3	1.05 ± 0.037	1	0.924 ± 0.0096
CN1CCCN(C(c2ccccc2)c2ccc(Cl)cc2)CC1 (configuration not stated) [Homochlorcyclizine dihydrochloride]	1.08 ± 0.45	0.975 ± 0.015	1	1.013 ± 0.0017
OC(CCN1CCCC1)(c1ccccc1)C1CCCCC1 (configuration not stated) [Procyclidine hydrochloride]	0.639 ± 0.26	1.1 ± 0.013	0.833	0.954 ± 0.035
Cn1ccnc1S [Methimazole]	1.23 ± 0.58	0.876 ± 0.045	0.818	1.11 ± 0.064
COc1cc([S+](C)[O-])ccc1-c1nc2cccnc2[nH]1 (configuration not stated) [Sulmazole]	0.979 ± 0.27	1.05 ± 0.015	0.833	0.9818 ± 0.0097
CN1C(C(=O)Nc2ccccn2)=C(O)c2sccc2S1(=O)=O [Tenoxicam]	0.97 ± 0.16	0.985 ± 0.022	0.917	0.999 ± 0.028
COc1cc(N)c(Cl)cc1C(=O)NC1CCN(CCCOc2ccc(F)cc2)CC1OC (configuration not stated) [Cisapride]	1.09 ± 0.39	1.066 ± 0.0076	0.583	0.992 ± 0.071
CC(=O)CC(c1ccccc1)c1c(O)c2ccccc2oc1=O (configuration not stated) [Warfarin]	1.14 ± 0.45	0.797 ± 0.048	0.333	1.25 ± 0.027
Cc1onc(-c2ccccc2)c1C(=O)N[C@@H]1C(=O)N2[C@@H]1SC(C)(C)[C@@H]2C(=O)O [Oxacillin sodium]	0.779 ± 0.29	1 ± 0.087	0.833	0.9685 ± 0.0044
